According to PubChem BioAssay (NCI):
The panel holds about 83,000 compounds, 20% with a hit somewhere; the sample as a whole holds those more often.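 How to read the values: 0–100, growth inhibition (40 = 60% inhibited); 0, no net growth; -100 to 0, cell death (-40 = 40% of starting cells died; -100 = all dead).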

Tests used:
Experiment in all cases: NCI-60 one-dose screen, 48 h (100 = growth as untreated, 0 = no growth, -100 = all killed)
Details in all cases: 10 µM unless noted; active = growth percent below 10; inactive = the rest
NCI-H23 lung = system: NCI-H23 lung
NCI-H226 lung = system: NCI-H226 lung
NCI-H322M lung = system: NCI-H322M lung
HOP-62 NSCLC = system: HOP-62 NSCLC
NCI-H460 lung = system: NCI-H460 lung
HOP-92 NSCLC = system: HOP-92 NSCLC
NCI-H522 lung = system: NCI-H522 lung
A549/ATCC NSCLC = system: A549/ATCC NSCLC
786-0 renal = system: 786-0 renal
COLO 205 colon = system: COLO 205 colon
DU-145 prostate = system: DU-145 prostate
K-562 leukemia = system: K-562 leukemia
MALME-3M melanoma = system: MALME-3M melanoma
MDA-MB-231 breast = system: MDA-MB-231 breast
RXF 393 renal = system: RXF 393 renal
SF-268 CNS = system: SF-268 CNS
SF-295 CNS = system: SF-295 CNS
SF-539 CNS = system: SF-539 CNS
M14 melanoma = system: M14 melanoma
UACC-257 melanoma = system: UACC-257 melanoma

Measured: growth

Nc1cc2nc3ccccc3nc2cc1N
inactive: NCI-H23 lung 77.3% | NCI-H226 lung 85.6% | NCI-H322M lung 99.4% | HOP-62 NSCLC 80.4% | NCI-H460 lung 95.7% | HOP-92 NSCLC 97.8% | NCI-H522 lung 79.8% | A549/ATCC NSCLC 80.1% | 786-0 renal 102% | COLO 205 colon 106% | DU-145 prostate 91.5% | K-562 leukemia 59.8% | MALME-3M melanoma 122% | MDA-MB-231 breast 86.9% | RXF 393 renal 81.5% | SF-268 CNS 92.4% | SF-295 CNS 89.8% | SF-539 CNS 95.4% | M14 melanoma 109%

O=C(O)CNC(=O)C(Cl)(Cl)Cl
inactive: NCI-H23 lung 106% | NCI-H226 lung 94.1% | NCI-H322M lung 97.7% | HOP-62 NSCLC 107% | NCI-H460 lung 96.2% | HOP-92 NSCLC 87.2% | NCI-H522 lung 85.1% | A549/ATCC NSCLC 98.2% | 786-0 renal 98.8% | COLO 205 colon 106% | DU-145 prostate 107% | K-562 leukemia 108% | MALME-3M melanoma 97.6% | MDA-MB-231 breast 103% | RXF 393 renal 92.1% | SF-268 CNS 104% | SF-539 CNS 103% | UACC-257 melanoma 88% | M14 melanoma 107%

CCN(CC)CCOC(=O)C(OC(C)C)(c1ccccc1)c1ccccc1
inactive: NCI-H23 lung 99.1% | NCI-H226 lung 100% | NCI-H322M lung 99.6% | HOP-62 NSCLC 94.8% | NCI-H460 lung 100% | HOP-92 NSCLC 80.1% | NCI-H522 lung 82.3% | A549/ATCC NSCLC 96.9% | 786-0 renal 88.2% | COLO 205 colon 98% | DU-145 prostate 98.8% | K-562 leukemia 97.3% | MALME-3M melanoma 101% | MDA-MB-231 breast 99.3% | RXF 393 renal 98.5% | SF-268 CNS 93% | SF-295 CNS 109% | SF-539 CNS 111% | M14 melanoma 110%

C=CCCCN=C=S
inactive: NCI-H23 lung 82% | NCI-H226 lung 94.9% | NCI-H322M lung 80.7% | HOP-62 NSCLC 76.1% | NCI-H460 lung 47.9% | HOP-92 NSCLC 92% | NCI-H522 lung 38% | A549/ATCC NSCLC 75.2% | 786-0 renal 93.4% | COLO 205 colon 91.2% | DU-145 prostate 60.5% | K-562 leukemia 59.8% | MALME-3M melanoma 76.7% | MDA-MB-231 breast 68.3% | RXF 393 renal 80% | SF-268 CNS 77.4% | SF-295 CNS 92.4% | UACC-257 melanoma 62.5% | M14 melanoma 60.9%

COc1cc(NC(C)CCCNC2CN3CCC2CC3)c2ncccc2c1 (configuration not stated)
inactive: NCI-H23 lung 84.5% | NCI-H226 lung 87.4% | NCI-H322M lung 63.3% | HOP-62 NSCLC 75.8% | NCI-H460 lung 106% | HOP-92 NSCLC 46.6% | NCI-H522 lung 82.1% | A549/ATCC NSCLC 95.1% | 786-0 renal 62.5% | COLO 205 colon 35.3% | DU-145 prostate 112% | K-562 leukemia 22.8% | MALME-3M melanoma 81.3% | MDA-MB-231 breast 55.1% | RXF 393 renal 66.1% | SF-268 CNS 89.6% | SF-539 CNS 82.3% | UACC-257 melanoma 39.9% | M14 melanoma 51.2%

CCC1(C)CC(CCNCc2ccccc2O)(c2ccc(C)cc2)CCO1 (configuration not stated)
inactive: NCI-H23 lung 101% | NCI-H226 lung 107% | NCI-H322M lung 108% | HOP-62 NSCLC 108% | NCI-H460 lung 102% | HOP-92 NSCLC 105% | NCI-H522 lung 108% | A549/ATCC NSCLC 101% | 786-0 renal 101% | COLO 205 colon 115% | DU-145 prostate 103% | K-562 leukemia 101% | MALME-3M melanoma 109% | MDA-MB-231 breast 106% | RXF 393 renal 111% | SF-268 CNS 105% | SF-539 CNS 99.1% | UACC-257 melanoma 107% | M14 melanoma 104%

CN(C)C(=O)Oc1ccccc1
inactive: NCI-H23 lung 104% | NCI-H226 lung 105% | NCI-H322M lung 109% | HOP-62 NSCLC 96.3% | NCI-H460 lung 97.5% | HOP-92 NSCLC 101% | NCI-H522 lung 112% | A549/ATCC NSCLC 103% | 786-0 renal 107% | COLO 205 colon 112% | DU-145 prostate 108% | K-562 leukemia 111% | MALME-3M melanoma 109% | MDA-MB-231 breast 115% | RXF 393 renal 122% | SF-295 CNS 103% | SF-539 CNS 93.7% | UACC-257 melanoma 98.9% | M14 melanoma 103%

CC(CC1CCCCC1)NCc1ccccc1 (configuration not stated)
inactive: NCI-H23 lung 85.7% | NCI-H226 lung 101% | NCI-H322M lung 95% | HOP-62 NSCLC 102% | NCI-H460 lung 105% | HOP-92 NSCLC 80.1% | NCI-H522 lung 94.6% | A549/ATCC NSCLC 98.2% | 786-0 renal 99.9% | COLO 205 colon 103% | DU-145 prostate 108% | K-562 leukemia 109% | MALME-3M melanoma 88.9% | MDA-MB-231 breast 97.3% | RXF 393 renal 99.6% | SF-268 CNS 103% | SF-295 CNS 93.6% | SF-539 CNS 103% | M14 melanoma 90.2%
